Reference: the supplement of paper PMC11738630

Tested on: Salmonella enterica serovar Typhimurium 14028s
Assay: approximate change in surviving CFU after surface colonization relative to water-only control (log10 CFU/mL change); higher = more surviving bacteria (less inhibition of surface colonization)
Settings: not stated (Biolog proprietary concentration), surface: plastic 96-well plate, 20-24 h at 25 °C

## CC(O)CO (stereo not drawn) [1,2-Propanediol]
Biolog plate: PM1, Biolog well: D4
  approximate change in surviving CFU (log10): -0.3

## O=C(O)CCC(=O)C(=O)O [a-Keto-Glutaric Acid]
Biolog plate: PM1, Biolog well: D6
  approximate change in surviving CFU (log10): 1.19

## CO[C@@H]1O[C@H](CO)[C@@H](O)[C@H](O)[C@H]1O [B-Methyl-D-Glucoside]
Biolog plate: PM1, Biolog well: E8
  approximate change in surviving CFU (log10): 1.33

## C[C@H](O)[C@@H](N)C(=O)O [D-Threonine]
Biolog plate: PM1, Biolog well: F4
  approximate change in surviving CFU (log10): 0.901

## O=C(O)C[C@H](O)C(=O)O [L-Malic Acid]
Biolog plate: PM1, Biolog well: G12
  approximate change in surviving CFU (log10): 1.01

## O=C(O)Cc1ccc(O)cc1 [p-Hydroxy Phenyl Acetic Acid]
Biolog plate: PM1, Biolog well: H2
  approximate change in surviving CFU (log10): -2.12

## OC[C@H]1O[C@@H](O[C@H]2[C@H](O)[C@@H](O)[C@H](O[C@H]3[C@H](O)[C@H](O)[C@H](O[C@@H]4[C@H](O)[C@H](O)[C@H](O)O[C@@H]4CO)O[C@@H]3CO)O[C@@H]2CO)[C@@H](O)[C@@H](O)[C@@H]1O [Mannan]
Biolog plate: PM2, Biolog well: A11
  approximate change in surviving CFU (log10): 0.837

## OC[C@H]1O[C@@H](Oc2ccc(O)cc2)[C@H](O)[C@@H](O)[C@@H]1O [Arbutin]
Biolog plate: PM2, Biolog well: B8
  approximate change in surviving CFU (log10): 1.29

## O=C[C@H](O)[C@@H](O)[C@H](O)[C@H](O)CO[C@@H]1O[C@H](CO)[C@@H](O)[C@H](O)[C@H]1O [Gentiobiose]
Biolog plate: PM2, Biolog well: C1
  approximate change in surviving CFU (log10): 1.09

## CO[C@@H]1OC[C@@H](O)[C@H](O)[C@H]1O [b-Methyl-D-Xyloside]
Biolog plate: PM2, Biolog well: C11
  approximate change in surviving CFU (log10): -0.215

## O=C(CO)[C@@H](O)[C@H](O)[C@H](O)CO[C@H]1O[C@H](CO)[C@@H](O)[C@H](O)[C@H]1O [Palatinose]
Biolog plate: PM2, Biolog well: C12
  approximate change in surviving CFU (log10): 0.751

## CCCCCCCCCC(=O)O [Capric Acid]
Biolog plate: PM2, Biolog well: E1
  approximate change in surviving CFU (log10): -0.88

## CCCCCC(=O)O [Caproic Acid]
Biolog plate: PM2, Biolog well: E2
  approximate change in surviving CFU (log10): -0.859

## O=C(O)c1ccccc1O [2-Hydroxy Benzoic Acid (Salicylic Acid)]
Biolog plate: PM2, Biolog well: E6
  approximate change in surviving CFU (log10): -1.72

## C=C(CC(=O)O)C(=O)O [Itaconic Acid]
Biolog plate: PM2, Biolog well: E11
  approximate change in surviving CFU (log10): -3.95

## O=C(O)C(=O)O [Oxalic Acid]
Biolog plate: PM2, Biolog well: F4
  approximate change in surviving CFU (log10): 0.429

## C/C=C/C=C/C(=O)O [Sorbic Acid]
Biolog plate: PM2, Biolog well: F9
  approximate change in surviving CFU (log10): -2.68

## O=C(O)[C@H](O)[C@@H](O)C(=O)O [L-Tartaric Acid]
Biolog plate: PM2, Biolog well: F12
  approximate change in surviving CFU (log10): 0.687

## N [Ammonia]
Biolog plate: PM3, Biolog well: A2
  approximate change in surviving CFU (log10): 0.0644

## CCCCCN [N-Amylamine]
Biolog plate: PM3, Biolog well: D6
  approximate change in surviving CFU (log10): -0.708

## CCCCN [N-Butylamine]
Biolog plate: PM3, Biolog well: D7
  approximate change in surviving CFU (log10): -2.12

## CCN [Ethylamine]
Biolog plate: PM3, Biolog well: D8
  approximate change in surviving CFU (log10): -1.89

## NC=O [Formamide]
Biolog plate: PM3, Biolog well: E5
  approximate change in surviving CFU (log10): -0.708

## N[C@@H]1C(O)O[C@H](CO)[C@@H](O)[C@@H]1O (stereo partly drawn) [D-Mannosamine]
Biolog plate: PM3, Biolog well: E10
  approximate change in surviving CFU (log10): -1.09

## Nc1ccn([C@@H]2O[C@H](CO)[C@@H](O)[C@H]2O)c(=O)n1 [Cytidine]
Biolog plate: PM3, Biolog well: F4
  approximate change in surviving CFU (log10): 0.386

## O=c1[nH]c(=O)c2nc[nH]c2[nH]1 [Xanthine]
Biolog plate: PM3, Biolog well: G1
  approximate change in surviving CFU (log10): 0.408

## C[C@H](N)C(=O)N[C@@H](CCC(N)=O)C(=O)O
Biolog plate: PM3, Biolog well: H2
  approximate change in surviving CFU (log10): 0.0644

## C[C@H](N)C(=O)NCC(=O)O
Biolog plate: PM3, Biolog well: H4
  approximate change in surviving CFU (log10): -0.322

## CSCC[C@H](NC(=O)CN)C(=O)O
Biolog plate: PM3, Biolog well: H11
  approximate change in surviving CFU (log10): -0.558

## N[C@@H](CC(=O)O)C(=O)O [L-Aspartic Acid]
Biolog plate: PM1, Biolog well: A7
  approximate change in surviving CFU (log10): 0.644
Biolog plate: PM3, Biolog well: A10
  approximate change in surviving CFU (log10): 0.451

## O=C(O)[C@@H]1CCCN1 [L-Proline]
Biolog plate: PM1, Biolog well: A8
  approximate change in surviving CFU (log10): 0.107
Biolog plate: PM3, Biolog well: B9
  approximate change in surviving CFU (log10): 0.0858

## C[C@@H](N)C(=O)O [D-Alanine]
Biolog plate: PM1, Biolog well: A9
  approximate change in surviving CFU (log10): 0.622
Biolog plate: PM3, Biolog well: C3
  approximate change in surviving CFU (log10): 0.343

## N[C@H](CO)C(=O)O [D-Serine]
Biolog plate: PM1, Biolog well: B1
  approximate change in surviving CFU (log10): 1.14
Biolog plate: PM3, Biolog well: C8
  approximate change in surviving CFU (log10): 0.279

## N[C@@H](CCC(=O)O)C(=O)O [L-Glutamic Acid]
Biolog plate: PM1, Biolog well: B12
  approximate change in surviving CFU (log10): 1.24
Biolog plate: PM3, Biolog well: A12
  approximate change in surviving CFU (log10): 0.279

## Cc1cn([C@H]2C[C@H](O)[C@@H](CO)O2)c(=O)[nH]c1=O [Thymidine]
Biolog plate: PM1, Biolog well: C12
  approximate change in surviving CFU (log10): 1.5
Biolog plate: PM3, Biolog well: F9
  approximate change in surviving CFU (log10): -0.193

## NC(=O)C[C@H](N)C(=O)O [L-Asparagine]
Biolog plate: PM1, Biolog well: D1
  approximate change in surviving CFU (log10): 0.944
Biolog plate: PM3, Biolog well: A9
  approximate change in surviving CFU (log10): 0.451

## N[C@H](CC(=O)O)C(=O)O [D-Aspartic Acid]
Biolog plate: PM1, Biolog well: D2
  approximate change in surviving CFU (log10): 1.01
Biolog plate: PM3, Biolog well: C5
  approximate change in surviving CFU (log10): 0.816

## O=c1ccn([C@@H]2O[C@H](CO)[C@@H](O)[C@H]2O)c(=O)[nH]1 [Uridine]
Biolog plate: PM1, Biolog well: D12
  approximate change in surviving CFU (log10): 1.74
Biolog plate: PM3, Biolog well: F11
  approximate change in surviving CFU (log10): -0.236

## NC(=O)CC[C@H](N)C(=O)O [L-Glutamine]
Biolog plate: PM1, Biolog well: E1
  approximate change in surviving CFU (log10): 0.322
Biolog plate: PM3, Biolog well: B1
  approximate change in surviving CFU (log10): -0.0429

## CC[C@H](O)C(=O)O [a-Hydroxy Butyric Acid]
Biolog plate: PM1, Biolog well: E7
  approximate change in surviving CFU (log10): -2.3

## Nc1ncnc2c1ncn2[C@@H]1O[C@H](CO)[C@@H](O)[C@H]1O [Adenosine]
Biolog plate: PM1, Biolog well: E12
  approximate change in surviving CFU (log10): 0.622
Biolog plate: PM3, Biolog well: F3
  approximate change in surviving CFU (log10): 0.751

## O=C(O)CC(Br)C(=O)O (stereo not drawn) [Bromo Succinic Acid]
Biolog plate: PM1, Biolog well: F6
  approximate change in surviving CFU (log10): -0.901

## O=C(O)CO [Glycolic Acid]
Biolog plate: PM1, Biolog well: F9
  approximate change in surviving CFU (log10): 0.736
Biolog plate: PM2, Biolog well: E9
  approximate change in surviving CFU (log10): 0.644

## O=c1[nH]cnc2c1ncn2[C@@H]1O[C@H](CO)[C@@H](O)[C@H]1O [Inosine]
Biolog plate: PM1, Biolog well: F12
  approximate change in surviving CFU (log10): 1.65
Biolog plate: PM3, Biolog well: F12
  approximate change in surviving CFU (log10): -0.365

## N[C@@H](CO)C(=O)O [L-Serine]
Biolog plate: PM1, Biolog well: G3
  approximate change in surviving CFU (log10): 1.07
Biolog plate: PM3, Biolog well: B10
  approximate change in surviving CFU (log10): 0.107

## C[C@@H](O)[C@H](N)C(=O)O [L-Threonine]
Biolog plate: PM1, Biolog well: G4
  approximate change in surviving CFU (log10): 1.03
Biolog plate: PM3, Biolog well: B11
  approximate change in surviving CFU (log10): -0.129

## C[C@H](N)C(=O)O [L-Alanine]
Biolog plate: PM1, Biolog well: G5
  approximate change in surviving CFU (log10): 0.987
Biolog plate: PM3, Biolog well: A7
  approximate change in surviving CFU (log10): 0.129
